# Laboratory results: PubChem BioAssay (NCATS)
# Records with an inconclusive call do not appear. Values without a mark were called inactive. Activity calls are given as the source filed them. Calls come from the whole dose curve; as a rule, active = well fitted inhibition curve with a large enough effect; inconclusive = small, poorly fitted or top-dose-only effect; inactive = flat fitted curve, though single readings scatter.
# Tested on: DFO2036
# Assay: qHTS profiling for inhibitors of Plasmodium falciparum proliferation (AID 504749); note: nearly all actives have a fitted effect of over 60% in size;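 for activity, negative = inhibition: 0% = DMSO vehicle and full inhibition = artemisinin control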
# Details: P. falciparum in erythrocytes, SYBR Green DNA, 72 h; series mostly up to 28.7 µM; activity, negative = inhibition: at the top concentration
# Summary of the method: (§1)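 Fluorescence of SYBR Green-bound parasite DNA, read at 485/535 nm, served as the growth measure. Infected erythrocytes were cultured with compound 72 h; artemisinin (0.29 uM) and DMSO wells defined the normalization range.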
# Potency is the fitted concentration of half-maximal effect.
SMILES,"activity, negative = inhibition",Potency
CCC1(c2ccccc2)C(=O)NC(=O)N(C(=O)c2ccccc2)C1=O (stereo unspecified),2.38%,
COc1ccc2c(c1OC)C(=O)OC2C1c2cc3c(cc2CCN1C)OCO3 (stereo unspecified),7.74%,
C=CCN=C=S,2.55%,
OC(c1ccccc1)(c1ccccc1)C1CN2CCC1CC2 (stereo unspecified),-10.4%,
CCOc1ccc2c3c1O[C@H]1[C@@H](O)C=C[C@H]4[C@@H](C2)N(C)CC[C@@]341,-3.55%,
Cc1sc2ccccc2c1CC1=NCCN1,-9.49%,
O=C1CN=C(c2ccccc2)c2cc(Cl)ccc2N1CC1CC1,-5.1%,
CC(C)Nc1ccc(Nc2ccccc2)cc1,,5.01 µM (active)
CNC(=O)Oc1ccccc1C(=O)Nc1ccccc1,-21.7%,
c1ccc2cc(CC3=NCCN3)ccc2c1,-0.888%,
C[C@@H](Cc1ccccc1)NCCC(c1ccccc1)c1ccccc1,-17.6% [at 12.8 µM],
CCCN1CCCC2Cc3[nH]ncc3CC21 (stereo unspecified),-5.43%,
Oc1cc(Cl)c(Cl)cc1Cl,10.9%,

# Tested on: DIV14
# Assay: as above
# Details: P. falciparum in erythrocytes, SYBR Green DNA, 72 h; series mostly up to 28.7 µM; activity, negative = inhibition: at the top concentration
# Summary of the method: as §1
SMILES,"activity, negative = inhibition [%]",Potency
O=[N+]([O-])c1ccccc1,14.4,
O=C1CC[C@@]2(O)C3Cc4ccc(O)c5c4C2(CCN3CC2CC2)[C@H]1O5 (stereo partly specified),-0.235,
O=C/C=C/c1ccccc1,-1.02,
CCNC(C)Cc1cccc(C(F)(F)F)c1 (stereo unspecified),-11.4,
c1ccc(C2(N3CCCC3)CCCCC2)cc1,,12 µM (active)
CCC1(CC)C(=O)NC(=O)N(C)C1=O,6.98,
c1cc2c(c(NC3=NCCN3)c1)CCCC2,,15.1 µM (active)
N#CC(C#N)=Cc1cc(O)c(O)c(O)c1,,13.5 µM (active)
F/C(COc1ccc2c(c1)[nH]c1ccccc12)=C1/CN2CCC1CC2,,4.26 µM (active)
Oc1cccc[c]1[Hg][Cl],,4.78 µM (active)
CCCCCCCCCC(=O)O[C@H]1CC[C@H]2[C@@H]3CCC4=CC(=O)CC[C@]4(C)[C@H]3CC[C@]12C,-9.4,
CCC1(c2ccccc2)C(=O)NC(=O)N(C(=O)c2ccccc2)C1=O (stereo unspecified),-22.9,
C=CCN=C=S,-28.5,
CCOc1ccc2c3c1O[C@H]1[C@@H](O)C=C[C@H]4[C@@H](C2)N(C)CC[C@@]341,,15.1 µM (active)
O=C1CN=C(c2ccccc2)c2cc(Cl)ccc2N1CC1CC1,-11.1,
CC(C)Nc1ccc(Nc2ccccc2)cc1,,12 µM (active)
C[C@@H](Cc1ccccc1)NCCC(c1ccccc1)c1ccccc1,,3.22 µM (active)
CN1[C@@H]2CC[C@H]1CC(OC1c3ccccc3CCc3ccccc31)C2 (stereo partly specified),,1.81 µM (active)
